Source: PubChem BioAssay AID1159580 (chemical genetic matrix, 2015)
Screen size: about 5,500 compounds; about 2,000 (36%) were called active. Inconclusive results (about 18%) are left out. No stated cut-off is given here; in the data, active means normalized growth mostly below about 0.91 (no sharp cut-off); inconclusive means no clear call, values can overlap the other calls; inactive means mostly above about 0.92. The list shows a part of the results.

Experiment: chemical genetic growth profiling, strain panel (AID 1159580);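 further: tested at 20 µM; growth read once vehicle control cultures reached saturation at 30 °C; 1 = growth at the plate median or of vehicle wells; lower values mean less growth of the strain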
Settings: S. cerevisiae deletion strains, growth OD
[1] = locus YAR019C, strain CDC15, active compounds read low
[2] = locus YBL105C, strain PKC1, active compounds read low
[3] = locus YBR135W, strain CKS1, active compounds read low
[4] = locus YBR136W, strain MEC1, active compounds read low
[5] = locus YBR160W, strain CDC28, active compounds read low
[6] = locus YDL017W, strain CDC7, active compounds read low
[7] = locus YDL028C, strain MPS1, active compounds read low
[8] = locus YDL101C, strain DUN1, active compounds read low
[9] = locus YDL108W, strain KIN28, active compounds read low
[10] = locus YDL132W, strain cdc53, active compounds read low
[11] = locus YDL214C, strain PRR2, active compounds read low
[12] = locus YDR052C, strain DBF4, active compounds read low
[13] = locus YDR054C, strain cdc34, active compounds read low
[14] = locus YDR226W, strain ADK1, active compounds read low
[15] = locus YDR477W, strain SNF1, active compounds read low
[16] = locus YER123W, strain YCK3, active compounds read low
[17] = locus YER133W, strain GLC7, active compounds read low
[18] = locus YFL009W, strain cdc4, active compounds read low
[19] = locus YFL029C, strain CAK1, active compounds read low
[20] = locus YFR003C, strain YPI1, active compounds read low
[21] = locus YFR019W, strain FAB1, active compounds read low
[22] = locus YFR028C, strain CDC14, active compounds read low
[23] = locus YGR040W, strain KSS1, active compounds read low
[24] = locus YGR052W, strain FMP48, active compounds read low
[25] = locus YGR092W, strain DBF2, active compounds read low
[26] = locus YHR030C, strain SLT2, active compounds read low
[27] = locus YHR079C, strain IRE1, active compounds read low
[28] = locus YHR082C, strain KSP1, active compounds read low
[29] = locus YHR205W, strain SCH9, active compounds read low
[30] = locus YIL147C, strain SLN1, active compounds read low
[31] = locus YJL095W, strain BCK1, active compounds read low
[32] = locus YJL128C, strain PBS2, active compounds read low
[33] = locus YJL157C, strain FAR1, active compounds read low
[34] = locus YJR016C, strain ILV3, active compounds read low
[35] = locus YJR066W, strain TOR1 (second series), active compounds read low
[36] = locus YJR066W, strain TOR1, active compounds read low
[37] = locus YKL048C, strain ELM1, active compounds read low
[38] = locus YKL067W, strain YNK1, active compounds read low
[39] = locus YKL101W, strain HSL1, active compounds read low
[40] = locus YKL193C, strain SDS22, active compounds read low
[41] = locus YKL203C, strain TOR2, active compounds read low
[42] = locus YLR113W, strain HOG1, active compounds read low
[43] = locus YLR133W, strain CKI1, active compounds read low
[44] = locus YLR403W, strain SFP1, active compounds read low
[45] = locus YML070W, strain DAK1, active compounds read low
[46] = locus YMR001C, strain CDC5, active compounds read low
[47] = locus YMR205C, strain PFK2 (second series), active compounds read low
[48] = locus YMR277W, strain FCP1, active compounds read low
[49] = locus YNL006W, strain LST8, active compounds read low
[50] = locus YNL020C, strain ARK1, active compounds read low
[51] = locus YNL161W, strain CBK1, active compounds read low
[52] = locus YNL183C, strain NPR1, active compounds read low
[53] = locus YNL207W, strain RIO2, active compounds read low
[54] = locus YNL222W, strain SSU72, active compounds read low
[55] = locus YNL307C, strain MCK1 (second series), active compounds read low
[56] = locus YOL078W, strain AVO1, active compounds read low
[57] = locus YOL136C, strain PFK27, active compounds read low
[58] = locus YOR061W, strain CKA2, active compounds read low
[59] = locus YOR119C, strain RIO1, active compounds read low
[60] = locus YOR231W, strain MKK1, active compounds read low
[61] = locus YOR329C, strain SCD5, active compounds read low
[62] = locus YPL031C, strain PHO85, active compounds read low
[63] = locus YPL153C, strain RAD53, active compounds read low
[64] = locus YPL204W, strain HRR25, active compounds read low
[65] = locus YPL209C, strain IPL1, active compounds read low
[66] = locus YPL256C, strain CLN2, active compounds read low
[67] = locus YPR025C, strain CCL1, active compounds read low
[68] = locus YPR106W, strain ISR1, active compounds read low
[69] = locus YPR111W, strain DBF20, active compounds read low
[70] = strain NNK1, active compounds read low
[71] = strain TSCII, active compounds read low

Measured: normalized growth

CC(C)(C)NC(=S)N/N=C\c1cc(Br)c(O)c(Br)c1
inactive: [1] 0.966 | [2] 0.969 | [3] 0.962 | [4] 0.965 | [5] 0.967 | [6] 0.966 | [7] 0.967 | [8] 0.959 | [9] 0.971 | [10] 0.955 | [11] 0.944 | [12] 0.971 | [13] 0.957 | [14] 0.946 | [15] 0.917 | [16] 0.917 | [17] 0.944 | [18] 0.962 | [19] 0.958 | [20] 0.971 | [21] 0.929 | [22] 0.952 | [23] 0.919 | [24] 0.968 | [25] 0.947 | [27] 0.926 | [28] 0.922 | [29] 0.938 | [30] 0.971 | [31] 0.875 | [32] 0.976 | [33] 0.957 | [34] 0.955 | [35] 0.932 | [36] 0.864 | [37] 0.951 | [38] 0.945 | [39] 0.927 | [40] 0.959 | [41] 0.897 | [42] 0.896 | [43] 0.928 | [44] 0.92 | [45] 0.959 | [46] 0.965 | [47] 0.949 | [48] 0.97 | [49] 0.965 | [50] 0.929 | [51] 0.969 | [52] 0.87 | [53] 0.964 | [54] 0.963 | [55] 0.898 | [56] 0.961 | [57] 0.938 | [58] 0.921 | [59] 0.932 | [60] 0.956 | [61] 0.969 | [62] 0.92 | [63] 0.953 | [64] 0.904 | [65] 0.966 | [66] 0.902 | [67] 0.966 | [68] 0.957 | [69] 0.955 | [70] 0.959 | [71] 0.965
active: [26] 0.768

CNC(=S)N/N=C\c1cc(Br)cc(Br)c1O
active: locus YAL013W, strain DEP1, active compounds read low 0.794 | locus YBR229C, strain ROT2, active compounds read low 0.919 | locus YCL061C, strain MRC1, active compounds read low 0.861 | locus YDL134C, strain PPH21, active compounds read low 0.537 | locus YDR150W, strain NUM1, active compounds read low 0.755 | locus YEL061C, strain CIN8, active compounds read low 0.463 | locus YGR078C, strain PAC10, active compounds read low 0.912 | locus YGR229C, strain SMI1, active compounds read low 0.813 | [26] 0.237 | locus YJR043C, strain POL32, active compounds read low 0.814 | locus YJR075W, strain HOC1, active compounds read low 0.847 | locus YKL190W, strain CNB1, active compounds read low 0.36 | locus YLR039C, strain RIC1, active compounds read low 0.155 | locus YLR085C, strain ARP6, active compounds read low 0.139 | locus YLR262C, strain YPT6, active compounds read low 0.15 | locus YML094W, strain GIM5, active compounds read low 0.586 | locus YMR263W, strain SAP30, active compounds read low 0.743 | locus YMR307W, strain GAS1, active compounds read low 0.252 | locus YNL153C, strain GIM3, active compounds read low 0.875 | locus YNL298W, strain CLA4 (second series), active compounds read low 0.311 | locus YNL322C, strain KRE1, active compounds read low 0.817 | locus YNR030W, strain Alg12, active compounds read low 0.274 | locus YPL055C, strain LGE1, active compounds read low 0.485 | locus YPL241C, strain CIN2, active compounds read low 0.522 | locus YPR135W, strain CTF4, active compounds read low 0.334
inactive: [8] 0.912 | locus YHR087W, strain rtc3, active compounds read low 0.944 | locus YLR058C, strain SHM2 (second series), active compounds read low 1 | locus YMR219W, strain ESC1, active compounds read low 0.956

Cc1cc(Br)c(O)c(/C=N\NC(=S)NC(C)(C)C)c1
inactive: [1] 0.98 | [2] 0.987 | [3] 0.971 | [4] 0.981 | [5] 0.978 | [6] 0.972 | [7] 0.972 | [8] 0.993 | [9] 0.969 | [10] 0.984 | [11] 0.922 | [12] 0.982 | [13] 0.98 | [14] 0.965 | [15] 0.91 | [16] 0.894 | [17] 0.879 | [18] 0.981 | [19] 0.973 | [20] 0.976 | [21] 0.959 | [22] 0.975 | [23] 0.893 | [24] 0.883 | [25] 0.823 | [27] 0.872 | [28] 0.97 | [29] 0.942 | [30] 0.981 | [31] 0.875 | [32] 0.952 | [33] 0.911 | [34] 0.99 | [35] 0.839 | [36] 0.899 | [37] 0.973 | [38] 0.934 | [39] 0.914 | [40] 0.98 | [41] 0.914 | [43] 0.917 | [44] 0.857 | [45] 0.917 | [46] 0.975 | [47] 0.944 | [48] 0.98 | [49] 0.98 | [50] 0.903 | [51] 0.975 | [52] 0.848 | [53] 0.976 | [54] 0.988 | [55] 0.893 | [56] 0.982 | [57] 0.947 | [58] 0.91 | [59] 0.967 | [60] 0.874 | [61] 0.988 | [62] 0.876 | [63] 0.906 | [64] 0.884 | [65] 0.981 | [67] 0.975 | [68] 0.987 | [69] 0.985 | [70] 0.982 | [71] 0.984
active: [26] 0.752 | [42] 0.782 | [66] 0.838
